Out of some 39,000 compounds screened, about 1,500 (3.8%) were called active. The full list was thinned out, with actives kept by preference.
The compounds below were run on HSkMC (human skeletal muscle cells) (assay: cytotoxicity call (relative viability < 0.9)). Conditions: 10 µM.
In the case of `C[C@@H]1CN([C@@H](C)CO)C(=O)Cc2cc(NC(=O)Nc3ccccc3)ccc2O[C@@H]1CN(C)C(=O)Nc1ccc(C(F)(F)F)cc1`, the cytotoxicity call is reported as “inactive”. `OC[C@H]1CC[C@@H]2O[C@H](CCc3ccc(C#Cc4ccccc4)cc3)[C@@H](n3cc(-c4ccccc4)nn3)C[C@@H]2O1` was tested, and the cytotoxicity call was “inactive”. With `COc1ccc(S(=O)(=O)N[C@H]2C=C[C@H](CC(=O)N3CCC(Cc4ccccc4)CC3)O[C@@H]2CO)cc1` the cytotoxicity call was “inactive”. In the case of `C[C@@H]1CN([C@@H](C)CO)C(=O)c2cc(NC(=O)CCCN(C)C)ccc2O[C@H]1CN(C)Cc1ccc(C(=O)O)cc1`, the cytotoxicity call is reported as “inactive”. With `COc1cccc(C#Cc2ccc([C@@H]3[C@H](CO)N4C(=O)CN(S(=O)(=O)c5ccccc5C)C[C@@H]34)cc2)c1` the cytotoxicity call was “inactive”. For `Cc1noc(C)c1NC(=O)Nc1cccc2c1O[C@H](CN(C)Cc1ccc(C(F)(F)F)cc1)[C@@H](C)CN([C@@H](C)CO)C2=O`, the cytotoxicity call was “inactive”. In the case of `C[C@H](CO)N1C[C@H](C)[C@@H](CN(C)C(=O)Cc2ccncc2)Oc2ncc(C#CC3(O)CCCC3)cc2C1=O`, the cytotoxicity call is reported as “inactive”. With `COc1ccc(NC(=O)Nc2ccc3c(c2)CC(=O)N([C@@H](C)CO)C[C@H](C)[C@H](CN(C)Cc2ccc(C(F)(F)F)cc2)O3)cc1` the cytotoxicity call was “active”. `Cc1cc(-c2ccccc2)nc(SCc2ccccc2)c1C#N` was tested, and the cytotoxicity call was “inactive”. `COc1ccc(S(=O)(=O)Nc2ccc3c(c2)C(=O)N([C@@H](C)CO)C[C@H](C)[C@@H](CN(C)Cc2ccc(Cl)c(Cl)c2)OCCCC[C@@H](C)O3)cc1` was tested, and the cytotoxicity call was “active”. With `COc1ccc(S(=O)(=O)Nc2ccc3c(c2)C(=O)N([C@@H](C)CO)C[C@@H](C)[C@@H](CN(C)CC2CCCCC2)OCCCC[C@H](C)O3)cc1` the cytotoxicity call was “inactive”. With `C[C@@H]1CN([C@@H](C)CO)C(=O)Cc2cc(NS(=O)(=O)c3ccccc3)ccc2O[C@H]1CN(C)Cc1ccc(Cl)c(Cl)c1` the cytotoxicity call was “active”. For `C[C@@H]1CCCCO[C@@H](CN(C)CC2CC2)[C@@H](C)CN([C@H](C)CO)C(=O)c2cc(NC(=O)Nc3cccc4ccccc34)ccc2O1`, the cytotoxicity call was “inactive”. In the case of `C[C@@H]1CN([C@@H](C)CO)C(=O)c2cc(NC(=O)Nc3ccc(F)cc3)ccc2O[C@@H](C)CCCCO[C@H]1CN(C)CC1CCCCC1`, the cytotoxicity call is reported as “inactive”. With `C[C@@H]1CN([C@@H](C)CO)C(=O)c2cc(NC(=O)c3ccncc3)ccc2O[C@@H](C)CCCCO[C@H]1CN(C)C(=O)Nc1ccc2c(c1)OCO2` the cytotoxicity call was “inactive”. In the case of `COc1ccc2c(c1)C(=O)C(=O)N2`, the cytotoxicity call is reported as “inactive”. In the case of `COc1ccc(NC(=O)Nc2ccc3c(c2)C(=O)N([C@H](C)CO)C[C@@H](C)[C@@H](CN(C)Cc2ccc(C(F)(F)F)cc2)OCCCC[C@H](C)O3)cc1`, the cytotoxicity call is reported as “inactive”. In the case of `C[C@@H]1CN([C@H](C)CO)C(=O)c2cc(NC(=O)Cn3cnnn3)ccc2O[C@@H]1CN(C)Cc1ccc(Oc2ccccc2)cc1`, the cytotoxicity call is reported as “inactive”. For `CCCCc1oc2ccc(NS(C)(=O)=O)cc2c1C(=O)c1ccc(OCCCN(CCCC)CCCC)cc1.Cl`, the cytotoxicity call was “active”. `COc1ccc(CN(C)C[C@@H]2OCCCC[C@@H](C)Oc3ccc(NC(=O)c4ccncc4)cc3C(=O)N([C@@H](C)CO)C[C@@H]2C)cc1` was tested, and the cytotoxicity call was “inactive”. In the case of `COc1cc(C(=O)OCCN2CCN(CCOC(=O)c3cc(OC)c(OC)c(OC)c3)CC2)cc(OC)c1OC`, the cytotoxicity call is reported as “inactive”. With `CO[C@H]1O[C@H](CO)[C@@H](OC(=O)Nc2ccccc2-c2ccccc2)[C@H](OC(=O)Nc2ccc3c(c2)OCO3)[C@H]1OC(=O)Nc1ccc2c(c1)OCO2` the cytotoxicity call was “inactive”. In the case of `C[C@H]1CN([C@@H](C)CO)C(=O)c2cc(NC(=O)Nc3ccc4c(c3)OCO4)ccc2O[C@H]1CN(C)S(=O)(=O)c1cn(C)cn1`, the cytotoxicity call is reported as “inactive”. For `C[C@@H]1CN([C@H](C)CO)C(=O)c2cccc(NS(=O)(=O)c3cn(C)cn3)c2O[C@H]1CN(C)C(=O)Nc1ccc(F)cc1`, the cytotoxicity call was “inactive”. In the case of `C[C@@H]1CN([C@H](C)CO)C(=O)c2cccc(NS(=O)(=O)c3ccc(Cl)cc3)c2O[C@@H]1CN(C)Cc1ccc(Oc2ccccc2)cc1`, the cytotoxicity call is reported as “inactive”. In the case of `COc1ccc([C@@H]2CC=CC[C@H](C)Oc3ccccc3C(=O)N(C)[C@@H](Cc3ccccc3)C(=O)N2)c(OC)c1`, the cytotoxicity call is reported as “active”. In the case of `C[C@@H]1CN([C@@H](C)CO)C(=O)c2cc(NC(=O)Nc3ccc(F)cc3)ccc2O[C@@H](C)CCCCO[C@@H]1CN(C)C(=O)C1CCCCC1`, the cytotoxicity call is reported as “inactive”. In the case of `C[C@@H]1CN([C@H](C)CO)C(=O)Cc2cc(NC(=O)Nc3ccc(C(F)(F)F)cc3)ccc2O[C@@H]1CN(C)Cc1ccncc1`, the cytotoxicity call is reported as “inactive”. `CC(C)NC(=O)Nc1ccc2c(c1)C(=O)N([C@@H](C)CO)C[C@@H](C)[C@@H](CN(C)S(=O)(=O)c1cn(C)cn1)OCCCC[C@H](C)O2` was tested, and the cytotoxicity call was “inactive”. In the case of `COc1ccc(CN(C)C[C@@H]2OCCCC[C@@H](C)Oc3ccc(NC(=O)c4ccncc4)cc3C(=O)N([C@H](C)CO)C[C@H]2C)cc1`, the cytotoxicity call is reported as “inactive”. `Cc1cn(CCC#N)c2ccccc12` was tested, and the cytotoxicity call was “inactive”. `C[C@H]1CN([C@@H](C)CO)C(=O)c2cccc(NC(=O)Nc3ccc(C(F)(F)F)cc3)c2O[C@H]1CN(C)Cc1ccc(Cl)c(Cl)c1` was tested, and the cytotoxicity call was “active”. In the case of `C[C@@H]1CN([C@H](C)CO)C(=O)c2cc(NC(=O)Nc3ccc(C(F)(F)F)cc3)ccc2O[C@@H](C)CCCCO[C@H]1CN(C)C(=O)c1ccccc1`, the cytotoxicity call is reported as “active”. `C[C@H]1CN([C@@H](C)CO)C(=O)Cc2cc(NC(=O)CCN3CCOCC3)ccc2O[C@@H]1CN(C)Cc1ccc(C(=O)Nc2ccccc2N)cc1` was tested, and the cytotoxicity call was “inactive”. With `O=C(Nc1ccc(-c2nc3ccc(NC(=O)c4ccccc4[N+](=O)[O-])cc3[nH]2)cc1)c1ccccc1[N+](=O)[O-]` the cytotoxicity call was “inactive”. In the case of `C[C@H](CO)N1C[C@H](C)[C@H](CN(C)C(=O)Nc2ccc(C(F)(F)F)cc2)Oc2ccc(NS(C)(=O)=O)cc2C1=O`, the cytotoxicity call is reported as “inactive”. `O=C(Cn1cc(COc2ccc3ccccc3c2)nn1)NS(=O)(=O)c1ccccc1OC(F)(F)F` was tested, and the cytotoxicity call was “inactive”. For `C[C@@H]1CCCCO[C@@H](CN(C)C(=O)Nc2ccccc2)[C@H](C)CN([C@H](C)CO)C(=O)c2cc(NC(=O)CCC(F)(F)F)ccc2O1`, the cytotoxicity call was “inactive”.
